Results filed as inconclusive are left out. Entries that show only a call come without a potency. Active and inactive are the calls of the source. The call rests on the fitted dose curve; in most records, active means well fitted inhibition curve with a large enough effect; inconclusive means small, poorly fitted or top-dose-only effect; inactive means flat fitted curve, though single readings scatter.

The source of these data is PubChem BioAssay (NCATS).
Potency means the concentration at half of the fitted maximal effect.

Sequence of Calcium and integrin-binding protein 1 (Homo sapiens) (Q99828 whole entry, looked up): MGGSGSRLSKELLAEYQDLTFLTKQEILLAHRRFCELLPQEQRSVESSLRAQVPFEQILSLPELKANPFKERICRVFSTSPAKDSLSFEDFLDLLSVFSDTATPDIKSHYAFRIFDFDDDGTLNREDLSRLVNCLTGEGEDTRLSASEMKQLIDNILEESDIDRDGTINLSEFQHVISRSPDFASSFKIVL

The assay has as its target Calcium and integrin-binding protein 1 (Homo sapiens) (UniProt Q99828). As to the kind of experiment: Primary qHTS for Identification of Calcium Integrin Binding Protein 1 (CIB1) Competitor (AID 1508620). The following applies: CIB1-GST / FITC-alphaIIb peptide fluorescence polarization; series mostly up to 114 µM. A digest of the protocol: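 Fluorescence polarization competition: GST-tagged CIB1 (1 uM final) preincubated with compound 15 min at room temperature, then FITC-labelled alphaIIb peptide (100 nM final) added. After 15 min at room temperature, polarization read at Ex 480/Em 540.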
A general note: Quantitative high-throughput screening tests each substance at several concentrations.
On to `CCCCNC(=S)NCCCc1cnc[nH]1`, for which the Potency entry was “inactive”.
Consider `Cc1cc(C)nc(NC(=S)N2CCN(c3ccc4nsnc4c3)CC2)c1`, for which the Potency was 50.1 µM (active).
For `O=C(Nc1cccnc1)C1CCCCC1` the value was “inactive”; for `Cc1ccc(C(=O)Nc2ccc(N3CCCCC3)cc2)cc1`, “inactive”.
For `O=C1CCCC2=C1C1(CCCC1)N=C(Nc1nc3cc(-c4ccccc4)ccc3o1)N2` the value was “inactive”; for `Cc1cc(N[S+](=O)([O-])c2ccc3c(c2)CCC(=O)N3C)ccc1F`, “inactive”.
